The sample as a whole holds a higher share of hits than the screen did.
Tb PFK inh-1: blocks T. brucei phosphofructokinase. T. brucei PFK, ADP-Glo luminescence. Potency, µM (doses to about 57.5 µM), without a hit: top-dose activity, negative = inhibition, actives largely listed as inhibitors. 330,000 tested, 0.17% active;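 further: potency means the concentration at half of the fitted maximal effect; 0% = uninhibited 1x PFK enzyme wells and -100% = no-enzyme wells; nearly all actives have a fitted effect of over 60% in size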
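In TEA buffer at pH 8.0 with 5 mM MgCl2, enzyme (1.25 nM) converted F6P (0.5 mM) and ATP (0.1 mM) for 45 min at room temperature. ADP product was read by luciferase luminescence.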
Tb PGK inh: T. brucei PGK inhibition; PGK/GAPDH coupled, Kinase-Glo luminescence, 60 min; Potency, µM (top dose mostly 57.5 µM), without a hit: top-dose activity change, negative = inhibition, actives largely listed as inhibitors; 380,000 tested, 0.043% active; AID 602233; further: potency means the concentration at half of the fitted maximal effect; on the % scale 0 is the no-effect control and ±100 the full control effect; nearly all actives have a fitted effect of over 60% in size
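Luminescent ATP detection (Kinase-Glo Plus) follows a 60-minute room-temperature incubation, with wells lacking PGK as controls. Buffer: 100 mM TEA (pH 7.6), 5 mM MgCl2, 0.01% Tween-20. Coupling enzyme GAPDH (100 nM final) supplies unstable 1,3-BPG in-well.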
Pin1 inhibitor: blocks the human prolyl isomerase Pin1; 390,000 tested, 0.009% active; AID 504891; Pin1 FP peptide displacement, HiFluor488, 10 min; Q13526; Potency, µM (doses to about 115 µM), for the others: top-dose activity, negative = inhibition, hits mostly inhibitors; active means well fitted inhibition curve with a large enough effect in the polarisation, with a control signal flat, not every such curve was filed as active; inconclusive means small, poorly fitted or top-dose-only effect, or effect the other way, or a change in a side signal; inactive means no such curve, though single readings can be large or run the other way; the % refers to the polarisation; further: potency means the concentration at half of the fitted maximal effect; on the % scale 0 is the no-effect control and ±100 the full control effect
Target sequence (Q13526 whole entry, looked up): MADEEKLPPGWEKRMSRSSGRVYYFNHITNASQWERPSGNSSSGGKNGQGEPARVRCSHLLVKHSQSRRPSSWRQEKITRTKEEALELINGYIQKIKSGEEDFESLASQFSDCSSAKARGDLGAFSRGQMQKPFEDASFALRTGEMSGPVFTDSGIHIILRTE
PI4K2A block: inhibitors of human PI4K2A; Q9BTU6; purified PI4K2A, ADP-Glo luminescence, 1 h; active compounds read low; activity change, negative = inhibition, % at 76.9 µM; 420,000 tested, 0.13% active; in the data active means activity change below about -50%; inconclusive means mostly about -30% to -49%;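 further: -100% = wells without enzyme as full effect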
Target sequence (Q9BTU6 whole entry, looked up): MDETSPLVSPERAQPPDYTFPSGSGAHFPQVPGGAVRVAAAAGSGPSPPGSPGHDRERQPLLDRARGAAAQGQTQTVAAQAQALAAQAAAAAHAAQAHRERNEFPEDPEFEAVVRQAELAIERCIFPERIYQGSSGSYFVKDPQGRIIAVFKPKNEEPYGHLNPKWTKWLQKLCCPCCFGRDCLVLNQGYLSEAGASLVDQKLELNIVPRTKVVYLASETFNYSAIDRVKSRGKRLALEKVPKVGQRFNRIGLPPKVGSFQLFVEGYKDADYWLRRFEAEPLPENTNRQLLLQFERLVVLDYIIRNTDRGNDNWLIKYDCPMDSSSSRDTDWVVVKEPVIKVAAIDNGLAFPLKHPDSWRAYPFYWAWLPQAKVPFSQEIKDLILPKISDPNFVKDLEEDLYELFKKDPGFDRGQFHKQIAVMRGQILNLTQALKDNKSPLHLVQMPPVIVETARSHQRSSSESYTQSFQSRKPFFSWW
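Compounds are screened against recombinant PI4K2A using PI as substrate and ATP, the latter dispensed at 300 microM. Reactions run one hour at ambient temperature before ADP-Glo detection; full inhibition defined by wells lacking enzyme.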
PI5P4K alpha inh: blocks human PI5P4K alpha kinase activity; P48426; PI5P4Kalpha enzyme, ADP-Glo luminescence, 60 min; active compounds read low; max response, %; 330,000 tested, 1.2% active; active means max response of -50% or lower; inconclusive means between -30% and -50%; inactive means -30% or higher; further: value at the top dose of about 77 µM; on the % scale 0 is the no-effect control and ±100 the full control effect
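qHTS, 1536-well: enzyme/substrate mix, compound by pin tool, 5 microM ATP final; RT 60 min; ADP-Glo reagents 1 (45 min) then 2 (30 min); luminescence.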
TbPFK ATP: orthogonal confirmation of T. brucei phosphofructokinase inhibitors | shares compounds with Tb PFK inh-1 | Tb PFK enzyme, ATP depletion, Kinase-Glo Plus luminescence | Potency, µM (top dose mostly 57.5 µM), without a hit: top-dose inhibition | 1,100 tested, 47% active; calls by dose curve; further: potency means the concentration at half of the fitted maximal effect; nearly all actives have a fitted effect of over 60% in size
Tb PFK inh-2: validation of T. brucei phosphofructokinase inhibitors | shares compounds with Tb PFK inh-1 | 1,100 tested, 41% active | purified T. brucei PFK, ADP-Glo luminescence, 45 min | Potency, µM (highest dose often 57.5 µM), inactives show top-dose activity change, negative = inhibition, usual class: inhibitors;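 further: potency means the concentration at half of the fitted maximal effect; plate controls were full PFK enzyme control for no effect and no enzyme control for full effect; nearly all actives have a fitted effect of over 60% in size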
* = called active by the depositor; i = inactive; ? = inconclusive; . = not tested or not shown; [ ] = remark or other dose. Unless noted, the call rests on the fitted dose curve; in most records, active means well fitted curve in the direction sought with a large enough effect; inconclusive means small, poorly fitted or top-dose-only effect, or another doubt; inactive means no such curve, though single readings can be large; an effect the other way counts as inactive or inconclusive.

SMILES	Tb PFK inh-1	Tb PGK inh	Pin1 inhibitor	PI4K2A block	PI5P4K alpha inh	TbPFK ATP	Tb PFK inh-2
O=c1c2cc(F)ccc2sn1-c1ccc(F)cc1	7.57µM*	2.1%	-11.3%	-11.6	-90.0*	?	?
S=C(NCc1ccc(Cl)c(Cl)c1)NCc1ccco1	26.9µM*	-6.8%	1.0%	0.7	-7.5	10.7µM*	21.3µM*
CCN1CCN(Cc2cc(Br)cc(OC)c2O)CC1	-14.9%	i	9.2%	2.3	.	.	.
Cc1cc([N+](=O)[O-])nn1CCCC(=O)Nc1sc2c(c1C(N)=O)CCCC2	?	7.8%	-1.5%	7.8	?	26.9µM*	23.9µM*
Cn1c(=O)[nH]c(=O)c2c1nc(SCCN1CCCCC1)n2CCCc1ccccc1	?	3.1%	-4.1%	0.5	-10.0	6.75µM*	16.9µM*
O=C(NC(=S)Nc1ccccc1C(=O)O)c1ccc2ccccc2c1	?	-3.1%	-4.4%	13.5	-23.5	-23.9%	?
CCOCCN1CCC(OC(C)=O)C(C)C1 (configuration not stated)	-4.6%	-3.1%	0.0%	1.0	2.5	.	.
Clc1cccc(N2CCNCC2)c1	-17.4%	-9.3%	-0.9%	1.2	1.3	.	.
Cc1nn(CC(=O)N2CCN(c3cccc(C(F)(F)F)c3)CC2)c(=O)c2cccn12	?	0.0%	1.3%	0.3	-11.2	?	-22.5%
O=C(NCCN1CCOCC1)c1ccc(Cl)nc1	-4.6%	i	7.6%	3.8	0.2	.	.
O=C(Cc1ccc(Br)cc1)Nc1ccc(S(=O)(=O)N2CCCC2)cc1	19µM*	.	.	.	.	10.7µM*	21.3µM*
O=C(Nc1ccc(Br)cc1C(=O)c1ccccc1Cl)c1ccc(Br)cc1	.	i	1.3%	0.2	.	.	.
CC(=O)Nc1cc(C(=O)N2CCC3(CC2)OCCO3)ccc1Sc1ccc(F)cc1	-3.8%	2.9%	-2.0%	3.7	0.4	.	.
CN1CCc2nc3ccc(F)cc3c(C(N)=O)c2C1	0.7%	2.8%	-1.2%	5.1	-6.4	.	.
O=C(Cc1ccc(Br)cc1)N1CCN(Cc2ccccc2)CC1	5.4%	9.4%	-0.4%	-1.7	1.8	.	.
O=C(NCc1ccc(Cl)c(Cl)c1)c1ccco1	9.53µM*	i	13.2%	-0.2	0.6	6.01µM*	12µM*
COc1ccc(CNC(=O)N2CCN(c3cccc(Cl)c3)CC2)cc1OC	26.9µM*	5.0%	1.0%	4.5	-4.8	12µM*	23.9µM*
N#Cc1ccc2ccn(CC(=O)NCc3ccccc3)c2c1	?	-2.4%	17.8%	0.0	.	?	21.3µM*
N#Cc1ccc(NC(=O)CCNC(=O)c2ccco2)cc1Cl	-0.7%	-4.6%	-0.7%	3.3	8.6	.	.
COC1=CC2C3Cc4ccc(OC)c(O)c4C2(CCN3C)CC1=O (configuration not stated)	-6.7%	-2.1%	-4.1%	5.4	-2.3	.	.
NCCc1ccccc1	.	-2.6%	-5.5%	-2.1	-1.9	.	.
CC(CS(=O)(=O)c1ccc2c(c1)NC(=O)CS2)C(=O)N1CCN(c2cccc(Cl)c2)CC1 (configuration not stated)	15.1µM*	?	25.2%	1.0	-24.8	21.3µM*	12µM*
CC(NCc1ccc(Cl)c(Cl)c1)C(O)c1ccccc1 (configuration not stated)	?	-0.2%[11.5 µM]	-5.5%	-2.3	.	12µM*	23.9µM*
CN1CCN(c2csc3ccc(F)cc3c2=O)CC1	.	-3.2%	-10.2%	-4.6	.	.	.
CN1C2CCC1C(C(=O)O)C(O)C2 (configuration not stated)	-4.1%	-5.2%	0.5%	-5.0	-0.3	.	.
SMILES	Tb PFK inh-1	Tb PGK inh	Pin1 inhibitor	PI4K2A block	PI5P4K alpha inh	TbPFK ATP	Tb PFK inh-2
COC(=O)C1=C(c2ccc(S(C)(=O)=O)cc2)C[C@@H]2CC[C@H]1N2C(=O)NCCNC(C)=O	.	1.2%	0.5%	4.6	-6.5	.	.
CCN(CC)C(=O)c1ccc(NC(=O)c2ccc3c(c2)NC(=O)CS3)cc1	-3.5%	-6.4%	8.7%	-0.9	4.3	.	.
O=C(CCC(=O)N1CCOc2ccc(Cl)cc21)NCCN1CCOCC1	?	-0.5%	1.3%	1.9	2.2	?	?
CC(=O)NCCc1c[nH]c2ccccc12	-1.5%	0.3%	-2.0%	3.5	1.3	.	.
CCCCCCCCCCCCCCCCn1cc[n+](CC(C)=O)c1	?	-7.8%	16.9%	3.4	?	-6.7%	-7.0%
COc1ccc(N2C(=O)CS(=O)C(c3ccccc3)C2=O)cc1 (configuration not stated)	?	-10.9%	1.3%	-10.4	-20.4	?	-19.2%
CCN1CCN(C(=O)Cc2ccccc2OC)CC1	3.0%	-7.1%	-6.4%	1.8	5.9	.	.
CCOC(=O)c1c(NC(NC(=O)CF)C(Cl)(Cl)Cl)sc2c1CCCC2 (configuration not stated)	0.4%	-3.9%	-13.1%	-2.2	-17.6	.	.
COc1ccc(N2C(=O)CC(N3CCC(n4c(=O)[nH]c5ccccc54)CC3)C2=O)cc1 (configuration not stated)	5.4%	-5.3%	-3.2%	-2.7	.	.	.
Cc1ccc(CN2CCCC(C(=O)c3cccc(C(F)(F)F)c3)C2)o1 (configuration not stated)	-0.6%	i	-1.3%	-0.5	9.2	.	.
Cc1ccc(-c2csc3n[nH]c(=S)n23)cc1	?	-4.9%	-0.1%	2.3	-95.1*	0.301µM*	0.426µM*
C[C@]12CC[C@@H](O)CC1=CCC1C2CC[C@@]2(C)C1CC[C@@H]2O (some centres not stated)	.	i	.	-5.5	5.2	.	.
COc1ccc(-n2c(SC)nc3ccccc3c2=O)cc1	-2.0%	-8.5%	-5.3%	-0.9	13.1	.	.
CC1CN=C(Nc2ccc(F)c(Cl)c2)S1 (configuration not stated)	1.4%	-2.8%	2.4%	-4.0	-5.3	.	.
CCn1c(NN=O)nc2ccccc21	-1.1%	-8.5%	0.7%	-27.4	-3.7	.	.
Fc1ccc(C2CC(c3ccco3)=Nc3ccccc3S2)cc1 (configuration not stated)	?	-3.8%	-2.2%	-13.2	0.5	6.5%	-11.9%
CC(=NCCN1CCCCC1)c1c(O)n(-c2ccccc2)c(=O)[nH]c1=O	-4.5%	-8.5%	-2.5%	0.6	1.7	.	.
O=[N+]([O-])c1ccc(C2C3C(c4ccccc4)=NC4(CCCC4)N32)cc1 (configuration not stated)	0.0%	-2.7%	-4.7%	-2.6	0.7	.	.
c1ccc(CN2CCN(Cc3ccc4c(c3)OCCO4)CC2)cc1	-1.3%	4.2%	0.5%	11.0	1.9	.	.

Screening results as filed in PubChem.
